# Inconclusive results are not listed. Activity calls are given as the source filed them. Rule for the calls: active = hit-call score of the fitted dose curve at least 0.9, where 1 is the maximum; inconclusive = response in the unintended direction; inactive = score below 0.9.
# Experiments:
# [1] = molecular target: rat Vasopressin 1 Receptor (V1), Avpr1a (gene 25107) (UniProt P30560); assay: NVS_GPCR_rV1: NovaScreen (NVS) G Protein-Coupled Receptor Assay for rat Vasopressin 1 Receptor (V1) (AID 2283316)
# Method in brief: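 Radioligand binding on rat liver membranes, 1.5 h incubation, filter-based scintillation counting. Single 25 uM screen in duplicate; chemicals meeting threshold (e.g. 30% inhibition) run in concentration-response up to 50 uM.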
# [2] = molecular target: Voltage-dependent N-type calcium channel subunit alpha-1B (Rattus norvegicus) (UniProt Q02294); assay: NVS_IC_rCaChN: NovaScreen (NVS) Ion Channel Assay for rat Calcium Channel, Type N (CaChN) (AID 2283317)
# NCBI gene 24521 = assay: NVS_IC_rKATPCh: NovaScreen (NVS) Ion Channel Assay for rat Potassium Channel, ATP-Sensitive (KATPCh) (AID 2283319)
# Method in brief: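 Rat cortical membranes; radioligand binding at ATP-sensitive K channel site, filter-based scintillation counting 2 h after dosing. Single-point duplicate screen at 25 uM, hits rerun in concentration-response up to 50 uM; loss of signal versus DMSO.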
# [3] = molecular target: rat Glutamate, AMPA Site (AMPA), Gria1 (gene 50592) (UniProt P19490); assay: NVS_LGIC_rAMPA: NovaScreen (NVS) Ligand-Gated Ion Channel Assay for rat Glutamate, AMPA Site (AMPA) (AID 2283324)
# Method in brief: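 Rat forebrain membranes; radioligand binding read 1 h after dosing by filtration and scintillation counting. Duplicate single-point screen at 25 uM, then concentration-response to 50 uM for threshold hits (e.g. 30% inhibition); loss of signal vs DMSO.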
# [4] = molecular target: bovine Gamma-Aminobutyric Acid Type A Receptor Agonist (GABAR Agonist), GABRA1 (gene 780973) (UniProt P08219); assay: NVS_LGIC_bGABAR_Agonist: NovaScreen (NVS) Ligand-Gated Ion Channel Assay for bovine Gamma-Aminobutyric Acid Type A Receptor Agonist (GABAR Agonist) (AID 2283338)
# Method in brief: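 Radioligand binding to bovine cerebellar membranes in agonist format, read by filter-based scintillation counting after 1 h. Primary screen in duplicate at 25 uM, with actives followed in concentration series. Gain of signal versus DMSO.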
# [5] = molecular target: bovine Gamma-Aminobutyric Acid Type A Receptor BDZ, alpha 1 site (GABARa1), GABRA1 (gene 780973) (UniProt P08219); assay: NVS_LGIC_bGABARa1: NovaScreen (NVS) Ligand-Gated Ion Channel Assay for bovine Gamma-Aminobutyric Acid Type A Receptor BDZ, alpha 1 site (GABARa1) (AID 2283321)
# Method in brief: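 Radioligand competition binding on bovine cortical membranes, 0.75 h, filter-based scintillation counting. Primary single concentration 25 uM in duplicate; actives rerun in concentration-response to 50 uM max. Loss of signal fitted versus DMSO.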
# [6] = molecular target: rat Oxytocin Receptor (OXT), Oxtr (gene 25342) (UniProt P70536); assay: NVS_GPCR_rOXT: NovaScreen (NVS) G Protein-Coupled Receptor Assay for rat Oxytocin Receptor (OXT) (AID 2283330)
# Method in brief: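 Radioligand displacement on rat uterine membranes, 1 h incubation, filter-based scintillation counting. Chemicals were screened in duplicate at 25 uM, and those passing threshold were retested in concentration-response up to 50 uM. Loss of binding was fitted versus DMSO.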
# [7] = molecular target: human Androgen Receptor (AR), AR (gene 367) (UniProt P10275); assay: NVS_NR_hAR: NovaScreen (NVS) Nuclear Receptor Binding Assay for human Androgen Receptor (AR) (AID 2283332)
# Method in brief: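 Actives from a duplicate 25 uM single-point screen went on to concentration series. Read-out after 20 h was scintillation counting of displaced radioligand in LnCAP extract, with DMSO as baseline.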
# [8] = molecular target: human Serotonin, 5-Hydroxytryptamine Receptor 3 (5HT3), HTR3A (gene 3359) (UniProt P46098); assay: NVS_LGIC_h5HT3: NovaScreen (NVS) Ligand-Gated Ion Channel Assay for human Serotonin, 5-Hydroxytryptamine Receptor 3 (5HT3) (AID 2283325)
# Method in brief: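 Radioligand displacement binding to human 5-HT3 from HEK293 membranes, read by filter-based scintillation counting after 1 h. Screen at 25 uM in duplicate; chemicals passing threshold were retested in concentration-response up to 50 uM.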
# [9] = molecular target: rat Gamma-Aminobutyric Acid Type A Receptor, Non-Selective (GABAR-NonSelective), Gabra1 (gene 29705) (UniProt P62813); assay: NVS_LGIC_rGABAR_NonSelective: NovaScreen (NVS) Ligand-Gated Ion Channel Assay for rat Gamma-Aminobutyric Acid Type A Receptor, Non-Selective (GABAR-NonSelective) (AID 2283326)
# Method in brief: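 Radioligand displacement on rat whole-brain extract, 1 h, filter scintillation readout; signal loss fitted versus DMSO. Primary screen in duplicate at 25 uM; hits (e.g. ≥30% inhibition) retested in concentration-response up to 50 uM.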
# [10] = molecular target: human Constitutive Androstane Receptor (CAR), NR1I3 (gene 9970) (UniProt Q14994); assay: NVS_NR_hCAR_Agonist: NovaScreen (NVS) Nuclear Receptor Binding Assay for human Constitutive Androstane Receptor Agonism (CAR) (AID 2283328)
# Method in brief: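 Cell-free TR-FRET binding readout with extracted human CAR protein, read 1 h after dosing. Gain of signal fitted against DMSO baseline. Single-concentration duplicates at 25 uM, then concentration-response up to 50 uM for actives.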
# [11] = molecular target: human Peripheral-type Benzodiazepine Receptor (PBR), TSPO (gene 706) (UniProt P30536); assay: NVS_MP_hPBR: NovaScreen (NVS) Membrane Protein Assay for human Peripheral-type Benzodiazepine Receptor (PBR) (AID 2283331);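 note: hits reduce radioligand binding relative to DMSO baseline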
# Method in brief: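 Human colonic cell membranes were incubated with test chemical for 1 hour; radioligand binding was measured by filter-based scintillation counting. Primary screen ran in duplicate at 25 uM, with actives followed in concentration series; loss of signal versus DMSO baseline.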
# [12] = molecular target: rat Peripheral-type Benzodiazepine Receptor (PBR), Tspo (gene 24230) (UniProt P16257); assay: NVS_MP_rPBR: NovaScreen (NVS) Membrane Protein Assay for rat Peripheral-type Benzodiazepine Receptor (PBR) (AID 2283335)
# Method in brief: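 Rat kidney membranes; radioligand binding with displacement, filter-based scintillation counting, 1 h incubation. Primary screen in duplicate at 25 uM, actives followed in concentration series; loss of binding vs DMSO.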
# human Peripheral-type Benzodiazepine Receptor (PBR), TSPO (gene 706), sequence (P30536 whole entry, looked up): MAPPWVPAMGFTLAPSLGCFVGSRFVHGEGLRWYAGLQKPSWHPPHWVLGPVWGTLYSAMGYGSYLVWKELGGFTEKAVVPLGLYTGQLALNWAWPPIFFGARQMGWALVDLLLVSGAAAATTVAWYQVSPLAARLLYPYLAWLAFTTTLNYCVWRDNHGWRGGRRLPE
# rat Peripheral-type Benzodiazepine Receptor (PBR), Tspo (gene 24230), sequence (P16257 whole entry, looked up): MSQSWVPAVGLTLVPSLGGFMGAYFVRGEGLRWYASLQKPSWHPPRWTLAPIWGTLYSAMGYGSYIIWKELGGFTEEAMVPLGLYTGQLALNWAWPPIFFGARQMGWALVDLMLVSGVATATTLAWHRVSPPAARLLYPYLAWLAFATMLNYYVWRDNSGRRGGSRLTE
# rat Glutamate, AMPA Site (AMPA), Gria1 (gene 50592), sequence (P19490 whole entry, looked up): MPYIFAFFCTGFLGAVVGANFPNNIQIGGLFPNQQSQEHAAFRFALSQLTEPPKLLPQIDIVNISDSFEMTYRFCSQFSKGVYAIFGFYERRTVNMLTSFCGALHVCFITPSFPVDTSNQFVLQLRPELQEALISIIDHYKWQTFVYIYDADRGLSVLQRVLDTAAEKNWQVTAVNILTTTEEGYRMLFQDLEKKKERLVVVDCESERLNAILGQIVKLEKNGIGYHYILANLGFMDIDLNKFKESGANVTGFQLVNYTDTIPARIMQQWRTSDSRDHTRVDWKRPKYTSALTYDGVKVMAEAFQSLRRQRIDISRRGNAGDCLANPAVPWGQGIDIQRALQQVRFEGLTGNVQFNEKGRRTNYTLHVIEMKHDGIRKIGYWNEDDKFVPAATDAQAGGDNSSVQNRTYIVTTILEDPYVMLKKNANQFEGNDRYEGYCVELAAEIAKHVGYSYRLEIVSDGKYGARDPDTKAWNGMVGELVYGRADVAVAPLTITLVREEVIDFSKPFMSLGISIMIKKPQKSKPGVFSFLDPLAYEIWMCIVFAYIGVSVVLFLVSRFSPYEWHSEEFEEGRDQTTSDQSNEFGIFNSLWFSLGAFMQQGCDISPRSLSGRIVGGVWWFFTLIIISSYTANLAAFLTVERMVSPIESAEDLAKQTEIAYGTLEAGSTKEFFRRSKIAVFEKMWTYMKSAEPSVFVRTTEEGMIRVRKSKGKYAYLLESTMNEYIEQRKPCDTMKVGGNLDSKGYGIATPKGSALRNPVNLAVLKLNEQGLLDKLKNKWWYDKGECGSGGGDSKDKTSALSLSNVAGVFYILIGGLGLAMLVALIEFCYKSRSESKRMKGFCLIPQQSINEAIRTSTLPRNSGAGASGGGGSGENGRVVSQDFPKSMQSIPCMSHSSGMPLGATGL
# rat Vasopressin 1 Receptor (V1), Avpr1a (gene 25107), sequence (P30560 whole entry, looked up): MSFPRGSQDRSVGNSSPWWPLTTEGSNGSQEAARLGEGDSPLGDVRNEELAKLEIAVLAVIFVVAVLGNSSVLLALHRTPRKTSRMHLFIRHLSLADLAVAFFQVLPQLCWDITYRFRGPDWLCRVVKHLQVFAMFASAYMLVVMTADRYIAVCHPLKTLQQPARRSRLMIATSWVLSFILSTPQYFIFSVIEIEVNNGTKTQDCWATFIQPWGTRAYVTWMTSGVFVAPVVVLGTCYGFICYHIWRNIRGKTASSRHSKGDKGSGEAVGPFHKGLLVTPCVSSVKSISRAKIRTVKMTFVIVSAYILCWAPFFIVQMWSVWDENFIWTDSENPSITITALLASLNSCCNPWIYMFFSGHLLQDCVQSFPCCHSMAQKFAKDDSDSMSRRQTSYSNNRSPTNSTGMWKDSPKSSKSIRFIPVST
# human Constitutive Androstane Receptor (CAR), NR1I3 (gene 9970), sequence (Q14994 whole entry, looked up): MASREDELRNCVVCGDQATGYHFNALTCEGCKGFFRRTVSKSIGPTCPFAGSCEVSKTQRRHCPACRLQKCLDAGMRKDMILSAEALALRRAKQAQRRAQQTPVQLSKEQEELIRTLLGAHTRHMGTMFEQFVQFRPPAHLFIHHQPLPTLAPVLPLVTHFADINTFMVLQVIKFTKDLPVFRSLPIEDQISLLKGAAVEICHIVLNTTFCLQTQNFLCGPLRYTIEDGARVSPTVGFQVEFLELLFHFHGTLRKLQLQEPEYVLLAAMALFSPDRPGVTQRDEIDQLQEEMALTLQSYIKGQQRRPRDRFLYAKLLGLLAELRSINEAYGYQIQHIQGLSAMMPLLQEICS
# rat Oxytocin Receptor (OXT), Oxtr (gene 25342), sequence (P70536 whole entry, looked up): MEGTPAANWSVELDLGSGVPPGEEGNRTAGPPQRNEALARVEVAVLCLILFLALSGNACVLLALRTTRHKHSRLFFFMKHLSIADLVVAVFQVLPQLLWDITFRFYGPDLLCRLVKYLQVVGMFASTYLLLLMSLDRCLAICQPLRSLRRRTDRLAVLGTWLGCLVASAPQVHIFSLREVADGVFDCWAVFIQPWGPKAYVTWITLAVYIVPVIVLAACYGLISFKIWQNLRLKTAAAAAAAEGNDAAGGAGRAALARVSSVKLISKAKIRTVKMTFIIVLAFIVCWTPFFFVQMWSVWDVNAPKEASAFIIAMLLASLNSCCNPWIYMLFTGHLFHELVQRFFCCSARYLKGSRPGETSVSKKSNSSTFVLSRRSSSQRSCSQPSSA
# rat Gamma-Aminobutyric Acid Type A Receptor, Non-Selective (GABAR-NonSelective), Gabra1 (gene 29705), sequence (P62813 whole entry, looked up): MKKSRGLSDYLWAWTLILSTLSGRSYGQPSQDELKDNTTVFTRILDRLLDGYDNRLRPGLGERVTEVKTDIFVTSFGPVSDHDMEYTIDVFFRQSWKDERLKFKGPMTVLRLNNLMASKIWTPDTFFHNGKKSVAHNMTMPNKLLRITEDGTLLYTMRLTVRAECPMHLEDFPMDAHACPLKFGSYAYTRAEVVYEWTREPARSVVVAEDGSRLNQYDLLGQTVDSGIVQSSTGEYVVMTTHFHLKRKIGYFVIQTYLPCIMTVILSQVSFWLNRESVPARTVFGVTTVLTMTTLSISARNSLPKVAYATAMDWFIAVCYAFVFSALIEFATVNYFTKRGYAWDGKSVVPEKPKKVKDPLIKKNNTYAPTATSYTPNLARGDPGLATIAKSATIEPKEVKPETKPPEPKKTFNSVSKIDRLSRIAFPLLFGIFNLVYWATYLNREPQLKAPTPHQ
# human Serotonin, 5-Hydroxytryptamine Receptor 3 (5HT3), HTR3A (gene 3359), sequence (P46098 whole entry, looked up): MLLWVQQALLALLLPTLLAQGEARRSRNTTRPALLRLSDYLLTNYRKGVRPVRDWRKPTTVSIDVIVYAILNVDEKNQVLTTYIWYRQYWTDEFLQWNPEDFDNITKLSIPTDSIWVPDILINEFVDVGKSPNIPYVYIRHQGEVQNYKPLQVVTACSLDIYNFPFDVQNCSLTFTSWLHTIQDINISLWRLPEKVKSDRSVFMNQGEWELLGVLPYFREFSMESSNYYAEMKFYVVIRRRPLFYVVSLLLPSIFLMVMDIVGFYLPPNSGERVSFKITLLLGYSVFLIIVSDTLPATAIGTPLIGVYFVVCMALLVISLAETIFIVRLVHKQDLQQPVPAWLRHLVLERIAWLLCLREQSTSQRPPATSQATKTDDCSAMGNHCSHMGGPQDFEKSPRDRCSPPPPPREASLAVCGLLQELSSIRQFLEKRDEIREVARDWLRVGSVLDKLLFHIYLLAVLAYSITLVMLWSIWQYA
# bovine Gamma-Aminobutyric Acid Type A Receptor Agonist (GABAR Agonist), GABRA1 (gene 780973), sequence (P08219 whole entry, looked up): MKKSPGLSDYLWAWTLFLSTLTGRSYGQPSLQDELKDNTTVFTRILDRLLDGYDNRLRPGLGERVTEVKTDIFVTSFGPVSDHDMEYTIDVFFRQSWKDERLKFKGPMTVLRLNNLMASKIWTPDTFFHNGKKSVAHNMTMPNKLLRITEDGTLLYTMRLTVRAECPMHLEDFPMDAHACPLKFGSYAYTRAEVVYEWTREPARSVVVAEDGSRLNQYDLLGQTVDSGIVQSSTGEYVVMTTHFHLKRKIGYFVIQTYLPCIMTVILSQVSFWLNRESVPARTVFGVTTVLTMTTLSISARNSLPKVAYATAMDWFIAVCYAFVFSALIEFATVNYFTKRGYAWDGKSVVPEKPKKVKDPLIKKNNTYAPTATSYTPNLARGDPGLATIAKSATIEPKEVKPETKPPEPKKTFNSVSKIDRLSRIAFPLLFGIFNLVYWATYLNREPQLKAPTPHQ
# bovine Gamma-Aminobutyric Acid Type A Receptor BDZ, alpha 1 site (GABARa1), GABRA1 (gene 780973), sequence (P08219 whole entry, looked up): as above
compound,measurement,setting,value
O=C(O)C(F)(F)C(F)(F)C(F)(F)C(F)(F)C(F)(F)C(F)(F)F,AC50,[1],39.2 µM (active)
O=C(O)C(Cl)(Cl)Cl,AC50,[1],1.6 µM (active)
O=c1[nH]c(=O)[nH]c(=O)[nH]1,outcome,[2],inactive
C=C(C)C(=O)[O][Sn]([CH2]CCC)([CH2]CCC)[CH2]CCC,outcome,NCBI gene 24521,inactive
same,AC50,[3],25 µM (active)
same,outcome,[4],inactive
Cn1sc(Cl)cc1=O,outcome,[5],inactive
CC(=O)[O][Hg][c]1ccccc1,AC50,[3],9.18 µM (active)
same,AC50,[6],15.7 µM (active)
same,AC50,[7],16.9 µM (active)
O=C(O)C(F)(F)C(F)(F)C(F)(F)C(F)(F)C(F)(F)C(F)(F)C(F)(F)C(F)(F)C(F)(F)C(F)(F)F,outcome,[8],inactive
CCOP(=S)(OCC)Oc1nc(Cl)c(Cl)cc1Cl,AC50,[9],9.12 µM (active)
same,outcome,[10],inactive
O=C1C2(Cl)C3(Cl)C4(Cl)C(Cl)(Cl)C5(Cl)C3(Cl)C1(Cl)C5(Cl)C24Cl (stereo unspecified),outcome,[10],inactive
Cc1ccccc1C(=O)Nc1cccc(OC(C)C)c1,AC50,[11],1.12 µM (active)
same,AC50,[12],1.13 µM (active)
CCOC(=O)/C=C(C)/C=C/C[C@@H](C)CCCC(C)C,AC50,[11],33.2 µM (active)
same,AC50,[12],17.6 µM (active)
Nc1ccc(-c2ccc(N)c(Cl)c2)cc1Cl,AC50,[11],9.91 µM (active)
same,outcome,[12],inactive
C[C@H]1CCCC(=O)CCC/C=C/c2cc(O)cc(O)c2C(=O)O1,AC50,[11],1.66 µM (active)
same,AC50,[12],0.346 µM (active)
CCOP(=S)(OCC)Oc1ccc(S(C)=O)cc1 (stereo unspecified),outcome,[12],inactive
Nc1cccc2ccccc12,outcome,[12],inactive
O=C1C(Cl)=C(Cl)C(=O)c2ccccc21,AC50,[11],7.47 µM (active)
O=C(Cc1ccccc1)c1ccccc1,AC50,[12],9.94 µM (active)

# Reference: PubChem BioAssay (EPA / NIEHS)
